Measurements published in PubChem BioAssay (Tox21).
Several values for one entry are separate records, joined by “and”; a condition that tells them apart may be missing. Equal values may be shown once. Results filed as inconclusive are left out. Some structures have more than one record in an assay (separate samples or runs), and their calls can disagree. Activity calls are given as the source filed them. Unless noted, calls follow the shape of the dose curve; as a rule, active = well fitted curve in the direction sought with a large enough effect in the repeat runs; inconclusive = weak or mixed curves; inactive = no such curve, though single readings can be large; an effect the other way counts as inactive or inconclusive.

Legend:
[1] = qHTS assay to identify small molecule antagonists of the progesterone receptor (PR) signaling pathway - cell viability counter screen (AID 1346798); also: nearly all actives have a fitted effect of over 50% in size; also: potency is read from the fitted curve at half-maximal effect
Outline: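 ATP content as viability readout: CellTiter-Glo luminescence, 30 min room temperature, in PR-UAS-bla HEK293T cells after 16 hr compound/R5020 treatment at 37C and 5% CO2.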

[2] = qHTS assay to identify small molecule agonists of the progesterone receptor (PR) signaling pathway - cell viability counter screen (AID 1346799; calls by dose curve; also: nearly all actives have a fitted effect of over 45% in size; also: potency is read from the fitted curve at half-maximal effect)
Outline: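 Cytotoxicity in PR-bla HEK293T cells: 16 h compound, 37C; CellTiter-Glo added post-FRET read; luminescence after 30 min RT.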

[3] = qHTS assay to identify small molecule antagonists of the TGF-beta/Smad signaling pathway - cell viability counter screen (AID 1346824); also: nearly all actives have a fitted effect of over 50% in size; also: potency is read from the fitted curve at half-maximal effect
Outline: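 SBE-bla HEK 293T cells were plated overnight at 37 C, then given compounds in DMSO plus TGF-beta1 (added as 0.25 ng/mL solution) for 5 hr. After the bla read, CellTiter-Glo was added to the same wells and luminescence read after 30 min at room temperature.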

[4] = qHTS assay to identify small molecule agonists of the TGF-beta/Smad signaling pathway - cell viability counter screen (AID 1346829); also: nearly all actives have a fitted effect of over 45% in size; also: potency is read from the fitted curve at half-maximal effect
Outline: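 Luminescence from CellTiter-Glo, read after a 30 min room-temperature incubation, gives cell viability of SBE-bla HEK 293T cells treated 5 hr with compounds at 37 C.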

[5] = Caspase-3/7 induction in HepG2 cells by small molecules, qHTS assay (AID 1346978); also: nearly all actives have a fitted effect of over 15% in size; also: potency is read from the fitted curve at half-maximal effect
Outline: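 Wild-type HepG2 cells (2,000/well) were settled 5 h at 37 C, 5% CO2, then exposed to compounds in DMSO for 17 h. Caspase-3/7 activity was read by luminescence 30 min after adding Caspase-Glo 3/7 reagent at room temperature.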

[6] = qHTS assay to identify small molecule agonists of the TGF-beta/Smad signaling pathway (AID 1346859; active = well fitted activation curve with a large enough effect in the signal ratio in the repeat runs, not every such curve was filed as active; the % refers to the signal ratio; also: series mostly up to about 77 µM)
Outline: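 Stable Smad binding element-beta-lactamase HEK 293T cells; 5 hr compound exposure at 37 C under 5% CO2; 2 hr room-temperature substrate step; fluorescence excited at 405 nm, collected at 460 nm and 530 nm.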

[7] = target: Thyrotropin-releasing hormone receptor (Homo sapiens) (UniProt P34981); test: qHTS assay to identify small molecule agonists of the thyrotropin-releasing hormone receptor (TRHR) signaling pathway (AID 1346891; calls by dose curve;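 also: HEK293 cells expressing TRHR with calcium dye readout; series mostly up to about 58 µM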)
Outline: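 In 1536-format, 1500 TRHR-Hek293 cells per well grew 18 h, took up calcium dye for 2 h at 37 °C, received compound, and were read kinetically; 15-point titrations, triplicates.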

[8] = target: Thyrotropin-releasing hormone receptor (Homo sapiens) (UniProt P34981); test: qHTS assay to identify small molecule antagonists of the thyrotropin-releasing hormone receptor (TRHR) signaling pathway (AID 1346877; active = well fitted inhibition curve with a large enough effect in the repeat runs, not every such curve was filed as active; also: series mostly up to about 51 µM)
Outline: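 Antagonist mode: after a 5 min room-temperature compound exposure, cells were stimulated with 1 nM (final) TRH. Dye-loaded TRHR-HEK293 cells were used, and calcium-dependent fluorescence was followed for 3 min, with 15-point titrations run in triplicate.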

[9] = Human pregnane X receptor (PXR) small molecule agonists, qHTS cell viability counter screen (AID 1346977); also: nearly all actives have a fitted effect of over 50% in size; also: potency is read from the fitted curve at half-maximal effect
Outline: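 Readout is CellTiter-Fluor fluorescence from PXR-Luc HepG2 cells. Plated cells rested 5hr, then were treated with compounds for 24hr at 37C and 5% CO2, with reagent present during the last hour.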

Measured: Potency

Thyrotropin-releasing hormone receptor (Homo sapiens), sequence (P34981 whole entry, looked up): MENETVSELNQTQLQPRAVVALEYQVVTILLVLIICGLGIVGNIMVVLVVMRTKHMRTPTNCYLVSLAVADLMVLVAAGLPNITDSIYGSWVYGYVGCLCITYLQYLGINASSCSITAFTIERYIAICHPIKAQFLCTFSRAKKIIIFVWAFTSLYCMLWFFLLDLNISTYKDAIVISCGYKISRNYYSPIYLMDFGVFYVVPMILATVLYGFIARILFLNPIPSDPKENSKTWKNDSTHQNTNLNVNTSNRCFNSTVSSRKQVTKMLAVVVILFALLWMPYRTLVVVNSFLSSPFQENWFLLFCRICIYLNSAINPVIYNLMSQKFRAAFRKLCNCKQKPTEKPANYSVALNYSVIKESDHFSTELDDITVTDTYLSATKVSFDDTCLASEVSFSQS

c1ccc2c(c1)-c1cccc3c1c-2cc1ccccc13
inactive: [1] | [2] | [3] | [4] | [5]

CCCCC(CC)COC(=O)CC(C(=O)OCC(CC)CCCC)S(=O)(=O)O (stereo not drawn)
active: [2] 29.5 µM
inactive: [4] | [6] | [7] | [5]

O=C(O)c1cccc(C(=O)O)c1
not listed: [5]
inactive: all other assays above

Cc1cc(Cc2cc(C)cc(C(C)(C)C)c2O)c(O)c(C(C)(C)C)c1
inactive: [7]
active: [1] 43.5 µM and 48.6 µM | [2] 27.4 µM | [3] 49.2 µM and 54.9 µM | [4] 43.9 µM and 54.9 µM | [5] 61.4 µM

c1ccc2cc3c(ccc4ccccc43)cc2c1
not listed: [7] | [8] | [9]
inactive: all other assays above

Cc1cc(OCCOCC[N+](C)(C)Cc2ccccc2)ccc1C(C)(C)CC(C)(C)C
inactive: [6] | [7]
active: [1] 54.2 µM and 26.6 µM | [2] 27.1 µM and 13.3 µM | [3] 43.4 µM and 23.9 µM | [4] 43.4 µM and 23.9 µM | [9] 54.2 µM

Cc1ccc(-c2cc(C(F)(F)F)nn2-c2ccc(S(N)(=O)=O)cc2)cc1
76.6 µM (active) and inactive: [2]
inactive: [1] | [3] | [4] | [7]
active: [5] 54.3 µM
60.9 µM (active) and inactive: [9]

CC(C)C(=O)c1c(C(C)C)nn2ccccc12
not listed: [6] | [7] | [8]
inactive: all other assays above

Cc1ccc(S(=O)(=O)Oc2ccc(N=Nc3ccc(-c4ccc(N=Nc5c(O)ccc6cc(S(=O)(=O)O)cc(S(=O)(=O)O)c56)c(C)c4)cc3C)cc2)cc1
active: [9] 11.2 µM and 8.92 µM
inactive: [1] | [2] | [3] | [4] | [6]

CCC(C)(C)C(=O)O[C@H]1C[C@@H](C)C=C2C=C[C@H](C)[C@H](CC[C@@H]3C[C@@H](O)CC(=O)O3)[C@H]21
inactive: [1] | [3] | [4] | [6] | [5]

BrC1CCC(Br)C(Br)CCC(Br)C(Br)CCC1Br (stereo not drawn)
inactive: [3] | [5]
active: [1] 54.3 µM and 51.7 µM | [2] 30.5 µM and 41.1 µM

Nc1ccc2cc3ccccc3cc2c1
inactive: [1] | [2] | [3] | [4] | [5]

CC1=CC(=O)c2ccccc2C1=O
active: [3] 49 µM | [4] 54.9 µM
not listed: [8] | [9]
inactive: all other assays above

O=C(Nc1ccccc1SSc1ccccc1NC(=O)c1ccccc1)c1ccccc1
not listed: [2] | [6] | [8]
inactive: all other assays above
